# Inconclusive results are not listed. Unmarked numbers belong to inactive results. Activity calls are given as the source filed them. Calls follow the shape of the dose curve; as a rule, active = well fitted activation curve with a large enough effect; inconclusive = small, poorly fitted or top-dose-only effect; inactive = flat fitted curve, though single readings scatter.
# Molecular target: Relaxin receptor 2 (Homo sapiens) (UniProt Q8WXD0)
# Assay: qHTS Assay for Agonists of the Relaxin Receptor RXFP1: RXFP2 Hit Validation; also: nearly all actives have a fitted effect of over 65% in size;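 as to activation: 0% = buffer only basal cAMP and 100% = 29 nM porcine relaxin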
# Conditions: HEK293 RXFP2 cAMP TR-FRET, 30 min; series mostly up to 115 µM; activation: at the top concentration
# Outline: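 HEK293 cells expressing RXFP2, cultured 16-24 hr, treated 30 min at 37C with compounds plus PDE4 inhibitor Ro 20174. cAMP measured by HTRF TR-FRET; EC50 from Hill fits, normalized to buffer and 29 nM porcine relaxin.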
# Potency is read from the fitted curve at half-maximal effect.
# Sequence of Relaxin receptor 2 (Homo sapiens) (Q8WXD0 whole entry, looked up): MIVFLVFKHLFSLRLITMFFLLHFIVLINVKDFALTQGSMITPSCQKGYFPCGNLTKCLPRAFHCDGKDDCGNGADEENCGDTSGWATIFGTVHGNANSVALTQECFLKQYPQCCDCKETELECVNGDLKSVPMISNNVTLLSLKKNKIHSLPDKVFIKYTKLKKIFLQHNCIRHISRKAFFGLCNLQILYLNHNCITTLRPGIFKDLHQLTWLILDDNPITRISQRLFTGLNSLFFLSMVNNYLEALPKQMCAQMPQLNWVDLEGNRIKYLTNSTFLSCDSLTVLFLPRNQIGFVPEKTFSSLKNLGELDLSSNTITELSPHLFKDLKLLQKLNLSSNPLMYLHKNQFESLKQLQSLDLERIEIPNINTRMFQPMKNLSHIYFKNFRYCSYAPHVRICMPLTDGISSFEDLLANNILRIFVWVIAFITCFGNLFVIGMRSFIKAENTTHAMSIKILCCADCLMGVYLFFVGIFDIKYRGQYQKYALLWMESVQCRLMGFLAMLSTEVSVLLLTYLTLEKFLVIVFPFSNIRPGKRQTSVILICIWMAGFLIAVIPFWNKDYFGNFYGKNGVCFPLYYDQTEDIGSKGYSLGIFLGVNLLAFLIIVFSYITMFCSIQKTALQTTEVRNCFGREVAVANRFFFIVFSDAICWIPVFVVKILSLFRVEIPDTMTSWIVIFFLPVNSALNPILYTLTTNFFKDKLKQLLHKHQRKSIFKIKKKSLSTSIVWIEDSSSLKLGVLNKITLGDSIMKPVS
Compound,Potency,activation
CCOC(=O)C1CCN(C(=O)c2cc3c(=O)n4ccccc4nc3s2)CC1,48.9 µM (active),
COC(=O)c1nc2ccc(N3CCOCC3)cc2c(C)c1C(=O)OC,38.9 µM (active),
COc1ccc(NC(=O)CSc2nc(-c3ccc(C)cc3)cc(C(F)(F)F)c2C#N)cc1,,27% [at 44.7 µM]
O=C(O)c1cc(-c2ccc(Br)s2)nc2ccccc12,3.46 µM (active),
COC(=O)[C@@H]1C[C@@]2(O)[C@H](O)[C@H](O)[C@H](O)C[C@H]2N1Cc1cc(F)ccc1F,,4.14%
CC1C/C(=N\NC(N)=S)c2cc(Cl)ccc2S1 (stereo unspecified),,17.3%
O=[N+]([O-])c1cc2c(c(CSc3nnc4ccccn34)c1)OCOC2,11 µM (active),
CCN(CC)S(=O)(=O)c1cccc(N=Nc2c(O)c3ccccc3oc2=O)c1,34.6 µM (active),
Brc1ccc2ncnc(NCc3cccnc3)c2c1,43.6 µM (active),
CC[N+](CC)(CCCCS(=O)(=O)[O-])CCNP1(=O)C=C(c2ccccc2)OC(c2ccccc2)=C1,34.6 µM (active),
CC[n+]1ccc(/C=C/c2ccc(N(C)C)cc2)c2ccccc21,,-21.1%
CC1(C)Cc2c(sc3ncnc(NN)c23)CO1,,21.1% [at 44.7 µM]
COc1ccc(CN2C(=O)c3cccnc3C2=O)cc1S(=O)(=O)NC1CCCCC1C (stereo unspecified),15.5 µM (active),
CC(=O)C1C(c2ccccc2)c2c(noc2C)CC1(C)O (stereo unspecified),,-5.3%
O=C(Nc1ccccc1C(=O)NC1CCCCC1)c1ccco1,,15.2% [at 125 µM]
O=C(O)c1ccc(N2C(=O)c3cccc4c(C(=O)O)ccc(c34)C2=O)cc1,47.3 µM (active),

# Source: PubChem BioAssay AID489043 (National Center for Advancing Translational Sciences (NCATS), 2010)
